# Screen size: about 360,000 compounds; about 1,800 (0.5%) were called active. The entries come from a sample that favours actives as a whole. Unmarked numbers belong to inactive results.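 The calls were made as follows: active = interference check ratio from 0.5 to 1.5 plus GFP to RFP signal ratio inhibition reaching or exceeding a fixed threshold (cut at about 30% in these data, passing the limit was not always enough); inactive = the rest.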
# Test: gst-4 reporter inhibition in live C. elegans – whole organism, uHTS, GFP/RFP fluorescence ratio, strain VP596, SKN-1 inhibitor project, primary screen (AID 624304)
# Conditions: C. elegans VP596 Pgst-4::GFP/RFP ratio, acrylamide-induced, 24 h; at 21.8 µM; hits give high values
row,SMILES,inhibition
1,CCOc1cc(C)ccc1OCc1nnc(SCC(=O)Nc2cccc(C(=O)O)c2)n1-c1ccccc1,-9.28%
2,CCOc1ccc(-c2nnc(-c3ccco3)o2)cc1,58.1% (active)
3,Cn1cc(S(=O)(=O)N2CCN(c3ccc(F)cc3)CC2)c(=O)n(C)c1=O,1.81%
4,CN1c2ccc(C=O)c3c(C=O)ccc(c23)N(C)C1(C)C,39.8% (active)
5,CC(=O)Nc1cccc(OCC(=O)/C=C2\N(C)c3ccccc3C2(C)C)c1,45.5% (active)
6,Cc1cccc(NC(=O)NC2(C)CCS(=O)(=O)C2)c1 (configuration not stated),-6.44%
7,Cc1cc(C)c2c(-n3cccc3)c(NC(=O)OCc3ccccc3)sc2n1,39.1% (active)
8,Cc1cccc(C(=O)N[C@H](C(=O)NCc2cccs2)C(C)C)c1,1.58%
9,CCS(=O)(=O)c1ccc(-c2cccc(NC(=O)c3ccc(Br)o3)c2)nn1,19.3%
10,CNS(=O)(=O)c1ccc2c(c1)[nH]c(=S)n2C,45.2% (active)
11,O=C(c1ccc(=O)oc1)N1CCC(C(O)(c2ccccc2)c2ccccc2)CC1,22.9%
12,CCCN(CCC)c1ccc(C(O)c2nnc(-c3ccccc3)o2)cc1 (configuration not stated),5.96%
13,O=S(=O)(NC1CC2CCC1C2)c1ccc(Cl)cc1 (configuration not stated),8.97%
14,Cc1cc(C(=O)COc2ccccc2[N+](=O)[O-])c(C)n1-c1cccc(S(=O)(=O)N2CCOCC2)c1,7.44%
15,O=C(CCS(=O)(=O)c1cccc2nsnc12)N1CCN(c2ccccc2F)CC1,47.3% (active)
16,COc1ccc(-c2nc(CS(=O)CC(=O)NCc3ccccn3)c(C)o2)cc1 (configuration not stated),37.6% (active)
17,CC(=O)c1cccc(NC(=O)N2CCCC2C(=O)NCCc2ccccc2)c1 (configuration not stated),23.5%
18,CC1(C)NC(=O)N(CCCCSc2ccc(Cl)cc2)C1=O,4.13%
19,Cc1cc(N)n(-c2ccc(S(=O)(=O)N3CCCC3)cc2[N+](=O)[O-])n1,-11.2%

row,SMILES,inhibition
1,Cc1c(NC(=S)Nc2ccccc2)c(=O)n(-c2ccccc2)n1C,13.7%
2,CN1CCN(c2ccccc2NC(=O)COc2ccc(C3CCCCC3)cc2)CC1,-4.71%
3,N#Cc1nc(-c2cccc3ccccc23)oc1N,16.8%
4,N=c1c2c(-c3ccccc3)c(-c3ccccc3)n(Cc3ccccc3)c2ncn1CCCO,36.6% (active)
5,CCC(Cc1ccccc1)NS(=O)(=O)c1ccc2c(c1)NC(=O)CS2 (configuration not stated),-5.64%
6,CCCCSc1nnc(-c2ccc(C)cc2)o1,1.11%
7,CN1OC[C@@H]2CN(C(=O)c3ccc(-c4ccccc4)cc3)[C@H](c3ccc(-c4cccc(F)c4)cc3)C[C@@H]21,-1.35%
8,Cn1nnnc1SCC(=O)Nc1cccc(S(=O)(=O)N2CCCCC2)c1,6.32%
9,S=c1[nH]ccn1-c1ccc(Cl)cc1,1.55%
10,C=CCNC(=S)N1CCN(CCN=Cc2c(C)[nH]n(-c3ccc([N+](=O)[O-])cc3)c2=O)CC1,-5.99%
11,O=C(Nc1ccc2c(c1)CCC2)c1ccc(Br)s1,9.29%
12,Nc1cc(C(F)(F)F)ccc1N1CCOCC1,2.47%
13,CC1CN(c2cc(=O)n(-c3cccc(Br)c3)c(=O)[nH]2)CC(C)O1 (configuration not stated),5.49%
14,Cc1[nH]c(C)c(S(=O)(=O)N2CCN(c3cccc(C(F)(F)F)c3)CC2)c1C(=O)N1CCCC1,16.8%
15,Fc1cccc2ncnc(OCc3ccccc3)c12,3.79%
16,CC(=O)N1CCN(c2ccc(NCc3ccc(C(C)C)cc3)cc2)CC1,36.1% (active)
17,O=C(Nc1cc(F)ccc1F)c1ccc2c(=O)n3c(nc2c1)CCC3,-4.08%
18,CCOC(=O)N1CCN(C(=O)c2ccc(CN(c3ccc(C)c(C)c3)S(C)(=O)=O)cc2)CC1,6.59%
19,O=C(NCc1ccco1)C1(c2ccc(Cl)cc2)CCCC1,-1.05%

row,SMILES,inhibition
1,C/C(N)=C(/C#N)C(=O)COC(=O)c1cc(-c2ccc(C)cc2)nc2ccccc12,-3.83%
2,CCOC(=O)/C=C/c1ccc(C(F)(F)F)cc1S(=O)(=O)NC(C)(C)C,3.66%
3,OCC(CO)(CO)NCc1ccc(-c2ccccc2)cc1,5.37%
4,C=CCCC(=O)N1C[C@H]2CON(C)[C@H]2C[C@H]1c1cccc(Nc2ccccc2)c1,3.69%
5,Cc1c(C(=O)NCC(c2ccco2)N2CCCC2)oc2ccc(Cl)cc12 (configuration not stated),3.49%
6,Cc1c(Cl)c([N+](=O)[O-])nn1CC(=O)NCCCN1CCOCC1,28.4%
7,Cc1cccc(N2CCN(c3ccc(C(N)=O)cc3[N+](=O)[O-])CC2)c1C,6.19%
8,Cc1cccc(CN2CCN(Cc3cnn(-c4ccccc4F)c3)CC2CCO)n1 (configuration not stated),-14.6%
9,CC1CCN(c2oc(-c3ccccc3F)nc2C#N)CC1,35.4% (active)
10,Oc1ccc(-c2nncn2-c2ccccc2)cc1,3.4%
11,O=[N+]([O-])c1ccc(N/N=C/c2ccccc2)cc1,41.2% (active)
12,O=S(=O)(Cc1cc(Sc2ccccc2)nc(-c2ccccc2)n1)c1ccccc1,44.9% (active)
13,COCCN1C(=O)N(c2ccc(Cl)cc2)C(=O)C1CC(=O)Nc1cc(OC)cc(OC)c1 (configuration not stated),17%
14,Cn1c(=O)c2c(ncn2CC(COCc2ccccc2Cl)OCc2ccccc2Cl)n(C)c1=O (configuration not stated),-6.9%
15,O=S(=O)(c1ccc(F)cc1)N1CC=C(c2ccccc2)CC1,0.877%
16,COc1ccc(/C=C/C2=CC(C)(C)NC(=S)N2)c(OC)c1,-2.28%
17,OC(c1ccc(Cl)c(F)c1)c1ncc(-c2ccccc2Cl)[nH]1 (configuration not stated),20.6%
18,Cc1cc(Br)cn2c(Cc3ccccc3C(F)(F)F)c(-c3ccc(Cl)cc3)nc12,12.9%
19,CC(c1cccnc1)N(CCN(C)C)C(=O)Nc1ccc(Cl)c(Cl)c1 (configuration not stated),0.83%

# From PubChem BioAssay AID624304 (Sanford-Burnham Center for Chemical Genomics, 2012)
